Measurements reported in PubChem BioAssay AID720566 (Broad Institute, 2013).
Potency and affinity values are given separately. Calls of active or inactive are those of the source.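 How the source made its calls: active means in all runs, an absorbance decrease of 25% or more of the average positive control decrease; inconclusive means runs conflict, with both active and inactive results; inactive means all runs inactive, opposite-direction effects included.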

target: Protein disulfide-isomerase A6 (Homo sapiens) (UniProt Q15084); assay: inhibitors of ERp5-mediated insulin aggregation, dose response, biochemical, turbidity, absorbance 650 nm, cherry-picked samples (AID 720566); details: Recombinant ERp5 insulin aggregation; series mostly up to 35 µM; activity change, negative = inhibition: at the top concentration
Sequence (Q15084 whole entry, looked up): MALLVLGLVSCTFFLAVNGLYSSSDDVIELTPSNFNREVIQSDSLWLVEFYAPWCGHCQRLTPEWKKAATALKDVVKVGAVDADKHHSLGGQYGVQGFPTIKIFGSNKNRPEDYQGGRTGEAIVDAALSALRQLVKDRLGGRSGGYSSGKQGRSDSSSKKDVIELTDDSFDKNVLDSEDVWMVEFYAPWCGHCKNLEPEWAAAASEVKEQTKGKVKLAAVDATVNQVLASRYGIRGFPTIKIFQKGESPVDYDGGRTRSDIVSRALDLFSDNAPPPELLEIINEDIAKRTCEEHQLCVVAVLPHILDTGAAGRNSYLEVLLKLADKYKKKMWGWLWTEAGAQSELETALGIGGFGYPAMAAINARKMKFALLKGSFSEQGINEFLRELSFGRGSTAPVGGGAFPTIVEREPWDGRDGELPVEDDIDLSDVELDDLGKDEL

Activity change, negative = inhibition, inactive:
O=C(CCN1C(=O)/C(=C\c2ccccc2)SC1=S)NCCCN1CCOCC1 -1.25%
COc1ccc2c3c([nH]c2c1)[C@H](CO)N(C(=O)CN(C)C)CC31CCN(CC2CCCC2)CC1 0.289%
C[C@@H]1CN([C@@H](C)CO)C(=O)c2cc(C#CC3CCCCC3)cnc2O[C@@H]1CN(C)S(=O)(=O)c1ccccc1 -8%
Cc1ccc(NC(=O)c2cccc(S(C)(=O)=O)c2)cc1 3.21%
CC(C)(C)c1cc(NC(=O)c2ccco2)no1 8.27%
COCC(=O)N(C)C[C@H]1Oc2cc(C#CC(C)(C)O)ccc2S(=O)(=O)N([C@@H](C)CO)C[C@@H]1C 2.99%
CCCNC(=O)C[C@H]1C[C@H]2c3cc(NS(C)(=O)=O)ccc3O[C@H]2[C@@H](CO)O1 -11.5%
COc1ccccc1CN(C)c1ccc(S(=O)(=O)N2CCN(C)CC2)cn1 -5.32%
O=C(Nc1ccncc1)C1CC(=O)N(c2ccccc2)C1 (stereo not drawn) 23.2%
C[C@H](CO)N1C[C@H](C)[C@H](CN(C)C(=O)CCC(F)(F)F)OCCCC[C@H](C)Oc2ccc(NS(=O)(=O)c3ccc(Cl)cc3)cc2C1=O 7.45%
C/C=C/c1ccc2c(c1)O[C@H](CN(C)Cc1cncnc1)[C@H](C)CN([C@@H](C)CO)S2(=O)=O 3.18%
C[C@H](CO)N1C[C@H](C)[C@@H](CN(C)Cc2ccc(C(=O)O)cc2)Oc2ccc(NS(=O)(=O)c3cccs3)cc2CC1=O 3.54%
CC(C)C(NC(=O)c1ccc(F)cc1)C(=O)N1CCOCC1 (stereo not drawn) 21.2%
O=C(C[C@H]1C[C@@H]2c3cc(NC(=O)C4CCC4)ccc3O[C@@H]2[C@H](CO)O1)NCC(F)(F)F 1.45%
COc1ccc(S(=O)(=O)N(C)C[C@@H]2Oc3ccc(NC(=O)c4ccncc4)cc3C(=O)N([C@H](C)CO)C[C@@H]2C)cc1 -5.69%
COCC(=O)N1CC2(C1)CN(Cc1ccccc1F)[C@H](CO)c1[nH]c3cc(OC)ccc3c12 -8.2%
Cc1noc(C)c1NC(=O)Nc1ccc2c(c1)C(=O)N([C@H](C)CO)C[C@@H](C)[C@@H](CN(C)C(=O)Nc1ccc(F)cc1)O2 0.559%
C[C@@H]1CN([C@H](C)CO)C(=O)c2cccc(NS(=O)(=O)c3ccc(Cl)cc3)c2O[C@@H]1CN(C)Cc1ccc(C(F)(F)F)cc1 -7.04%
CC(=O)Nc1ccc2c(c1)C(=O)N(C)[C@H]1CC[C@H](CC(=O)NCC3CC3)O[C@@H]1CO2 1.68%
CN1C(=O)c2cc(NC(=O)C3CCCCC3)ccc2OC[C@@H]2O[C@@H](CC(=O)NC3CCCC3)CC[C@H]21 2.02%
CCCNC(=O)C[C@H]1CC[C@@H]2[C@@H](COc3ccc(NC(=O)c4ccccc4)cc3C(=O)N2C)O1 3.57%
COc1cccc(S(=O)(=O)N2CC3(CN(C(=O)Nc4cccc(F)c4)[C@H](CO)c4[nH]c5cc(OC)ccc5c43)C2)c1 4.84% [at 30 µM]
COc1ccc(Cc2nnc(SCC(=O)NC3(C#N)CCCCC3)n2N)cc1 3.28%
C[C@H]1CN([C@@H](C)CO)C(=O)Cc2cc(NC(=O)Nc3cccc4ccccc34)ccc2O[C@H]1CN(C)C(=O)Nc1cccc2ccccc12 6.33%
C[C@@H]1CN([C@H](C)CO)C(=O)c2cccc(NC(=O)Nc3cccc4ccccc34)c2O[C@H]1CN(C)C(=O)Nc1ccc(C(F)(F)F)cc1 -10.1%
C[C@@H]1CN([C@H](C)CO)C(=O)c2cc(NC(=O)Nc3ccc(F)cc3)ccc2O[C@H]1CN(C)Cc1ccc(-c2ccccc2)cc1 0.559%
Cc1noc(C)c1S(=O)(=O)Nc1cccc2c1O[C@H](CN(C)C(=O)Nc1ccc(C(F)(F)F)cc1)[C@H](C)CN([C@@H](C)CO)C2=O 3.91%
C[C@@H]1CN([C@H](C)CO)C(=O)Cc2cc(NC(=O)Nc3cccc4ccccc34)ccc2O[C@@H]1CN(C)C(=O)Nc1cccc2ccccc12 11.3%
C[C@@H]1CN([C@H](C)CO)C(=O)c2cc(NC(=O)Nc3ccc(C(F)(F)F)cc3)ccc2O[C@@H]1CN(C)S(=O)(=O)c1ccc(F)cc1 -0.372%
CN(C)C(=O)C[C@H]1C[C@H]2c3cc(NS(C)(=O)=O)ccc3O[C@H]2[C@H](CO)O1 -4.66%
O=C(NCCCN1CCCC1)c1ccc(CS(=O)(=O)c2c(Cl)cccc2Cl)o1 -2.6%
C[C@H]1CN([C@@H](C)CO)C(=O)c2cccc(NC(=O)Nc3cccc4ccccc34)c2O[C@@H]1CN(C)C(=O)Nc1ccc(C(F)(F)F)cc1 2.99%
CC(C)C#Cc1cnc2c(c1)C(=O)N([C@@H](C)CO)C[C@@H](C)[C@H](CN(C)C(=O)c1ccccc1F)O2 4.66%
